# For some assays here: Results with a measured potency or affinity are listed apart.
# Assays:
# Design in all cases: scale not given: direction of the effect not stated beside the values
# [1] = biological target: Protein translocase subunit SecA (Escherichia coli (strain K12)) (UniProt P10408); test: Assay to Identify E. coli SecA ATPase Inhibitors; format: functional; conditions: 30 µM
# [2] = biological target: T1, Ubiquitin-activating enzyme e1, putative (Leishmania donovani (strain BPK282A1)) (UniProt E9BSI1); test: Leishmania donovani Ubiquitin Activating Enzyme (LdE1); format: functional; conditions: 30 µM
# T1 sequence (whole entry): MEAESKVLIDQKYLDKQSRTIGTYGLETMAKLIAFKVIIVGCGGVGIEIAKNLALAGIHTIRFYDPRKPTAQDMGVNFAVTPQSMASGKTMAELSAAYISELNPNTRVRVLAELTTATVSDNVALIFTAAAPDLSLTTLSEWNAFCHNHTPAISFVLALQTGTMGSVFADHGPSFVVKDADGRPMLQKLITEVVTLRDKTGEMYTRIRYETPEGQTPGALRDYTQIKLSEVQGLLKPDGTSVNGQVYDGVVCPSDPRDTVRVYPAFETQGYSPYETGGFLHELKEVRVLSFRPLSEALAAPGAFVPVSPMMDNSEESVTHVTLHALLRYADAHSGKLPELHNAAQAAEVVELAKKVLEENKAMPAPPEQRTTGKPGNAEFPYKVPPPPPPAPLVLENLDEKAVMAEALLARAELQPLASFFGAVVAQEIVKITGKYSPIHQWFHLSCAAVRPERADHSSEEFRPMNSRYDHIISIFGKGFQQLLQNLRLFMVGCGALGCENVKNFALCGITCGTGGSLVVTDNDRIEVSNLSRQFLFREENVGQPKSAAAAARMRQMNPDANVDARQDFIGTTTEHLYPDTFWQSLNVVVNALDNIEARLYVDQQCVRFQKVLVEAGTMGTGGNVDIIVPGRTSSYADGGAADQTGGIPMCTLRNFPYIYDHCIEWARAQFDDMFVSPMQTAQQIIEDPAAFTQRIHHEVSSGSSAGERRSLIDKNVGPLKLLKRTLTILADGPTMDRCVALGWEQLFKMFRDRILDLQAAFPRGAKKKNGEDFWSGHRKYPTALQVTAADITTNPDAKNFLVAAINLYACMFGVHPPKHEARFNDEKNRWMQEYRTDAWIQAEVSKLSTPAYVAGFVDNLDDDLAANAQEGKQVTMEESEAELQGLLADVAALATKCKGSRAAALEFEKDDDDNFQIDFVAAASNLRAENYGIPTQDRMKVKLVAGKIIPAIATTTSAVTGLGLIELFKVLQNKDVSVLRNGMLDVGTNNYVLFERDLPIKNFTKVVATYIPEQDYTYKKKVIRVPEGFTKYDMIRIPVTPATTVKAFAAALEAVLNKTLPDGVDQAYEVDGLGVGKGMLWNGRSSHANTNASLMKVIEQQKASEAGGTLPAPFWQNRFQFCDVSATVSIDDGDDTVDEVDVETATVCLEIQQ
# [3] = biological target: AMP-activated protein kinase, AMPK (Homo sapiens) (UniProt P54646+O43741+P54619+Q9UGJ0+Q9Y478+Q13131+Q9UGI9); test: AMP-dependent Kinase enzyme assay. An in vitro enzyme assay that detects ADP turnover that is directly proportional to AMPK activity. This uses naive AMPK that is activated during the assay with MK-8722; format: functional; conditions: 30 µM
# [4] = biological target: Sialic acid-binding Ig-like lectin 9 (Homo sapiens) (UniProt Q9Y336); test: Hs-Siglec9 ALPHAscreen SOP 20170721; conditions: 10 µM
# Trypanosoma cruzi = test: Trypanosoma cruzi phosphomannomutase and mannose-1-phosphate guanylyltransferase assay; format: functional; conditions: 10 µM
# [5] = biological target: T2, Arginase-2, mitochondrial (Homo sapiens) (UniProt P78540); test: in vitro enzyme assay to detect the production of urea directly proportional to the activity of Arginase II; format: functional; conditions: 33.3 µM; also: in the data most compounds retested in dose-response had high values
# T2 sequence (whole entry): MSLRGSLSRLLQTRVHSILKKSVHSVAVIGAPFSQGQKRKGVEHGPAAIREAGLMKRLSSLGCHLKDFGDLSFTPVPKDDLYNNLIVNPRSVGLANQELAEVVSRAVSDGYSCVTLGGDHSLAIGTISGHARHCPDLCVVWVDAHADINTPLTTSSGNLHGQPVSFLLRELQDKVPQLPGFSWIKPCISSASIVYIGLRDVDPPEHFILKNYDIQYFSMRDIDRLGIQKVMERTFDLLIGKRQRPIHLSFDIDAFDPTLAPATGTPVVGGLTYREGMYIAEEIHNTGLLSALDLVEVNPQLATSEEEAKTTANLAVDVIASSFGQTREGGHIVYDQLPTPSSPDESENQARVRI
# [6] = biological target: T3, Proteasome subunit beta (Trypanosoma cruzi) (UniProt O96673); test: Trypanosoma cruzi proteasome chymotrypsin-like activity (TcProtChymo) assay.; also: in the data most compounds retested in dose-response had high values; format: functional; conditions: 9.37 µM
# T3 sequence (whole entry): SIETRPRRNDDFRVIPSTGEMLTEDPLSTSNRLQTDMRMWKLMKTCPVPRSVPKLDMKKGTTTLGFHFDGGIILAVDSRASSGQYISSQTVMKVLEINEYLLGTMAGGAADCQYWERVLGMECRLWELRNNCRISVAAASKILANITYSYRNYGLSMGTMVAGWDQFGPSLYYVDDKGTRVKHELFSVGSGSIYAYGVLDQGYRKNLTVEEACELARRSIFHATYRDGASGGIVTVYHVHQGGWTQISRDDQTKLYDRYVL
# Homo sapiens = species on record: Homo sapiens; test: To identify inhibition of the IFN signalling (Jak-Stat) pathway via expression of an eGFP reporter gene under the control of an IFN-stimulated response element (ISRE) containing MxA promoter.; format: functional; conditions: 30 µM
# [7] = biological target: T4, Tyrosyl-tRNA synthetase, putative (Trypanosoma cruzi (strain CL Brener)) (UniProt Q4DSP6); test: Trypanosoma cruzi tyrosyl tRNA synthetase (TcYRS) _High Tyrosine SOP; format: functional; conditions: 30 µM; also: in the data most compounds retested in dose-response had high values
# T4 sequence (whole entry): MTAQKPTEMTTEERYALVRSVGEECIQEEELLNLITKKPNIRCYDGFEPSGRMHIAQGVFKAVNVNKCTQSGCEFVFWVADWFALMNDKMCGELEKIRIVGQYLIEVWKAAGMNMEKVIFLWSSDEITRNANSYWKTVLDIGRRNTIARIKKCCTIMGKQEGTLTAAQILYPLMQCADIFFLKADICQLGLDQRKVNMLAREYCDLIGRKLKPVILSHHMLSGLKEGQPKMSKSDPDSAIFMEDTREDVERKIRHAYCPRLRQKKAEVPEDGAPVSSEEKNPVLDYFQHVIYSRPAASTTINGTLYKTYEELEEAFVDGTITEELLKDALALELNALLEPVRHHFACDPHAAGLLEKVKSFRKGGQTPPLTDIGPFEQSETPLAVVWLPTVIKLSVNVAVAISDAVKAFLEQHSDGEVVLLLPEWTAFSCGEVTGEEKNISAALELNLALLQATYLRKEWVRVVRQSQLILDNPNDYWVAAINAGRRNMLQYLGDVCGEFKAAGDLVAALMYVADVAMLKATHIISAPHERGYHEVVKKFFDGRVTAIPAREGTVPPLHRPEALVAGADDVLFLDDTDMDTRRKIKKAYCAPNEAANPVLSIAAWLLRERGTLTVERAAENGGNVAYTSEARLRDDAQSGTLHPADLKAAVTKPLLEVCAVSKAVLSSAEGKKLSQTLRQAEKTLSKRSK
# [8] = biological target: T4, Tyrosyl-tRNA synthetase, putative (Trypanosoma cruzi (strain CL Brener)); test: Trypanosoma cruzi tyrosyl tRNA synthetase (TcYRS) SOP; format: functional; conditions: 30 µM
# [9] = biological target: Chromo domain-containing protein 1 (Saccharomyces cerevisiae (strain ATCC 204508 / S288c) (Baker's yeast)) (UniProt P32657); test: ScCHD-1 Enzyme Inhibition Assay; format: functional; conditions: 30 µM; also: in the data most compounds retested in dose-response had high values
# Chain of Chromo domain-containing protein 1 (Saccharomyces cerevisiae (strain ATCC 204508 / S288c) (Baker's yeast)) (P32657 whole entry, the tested form may be a part): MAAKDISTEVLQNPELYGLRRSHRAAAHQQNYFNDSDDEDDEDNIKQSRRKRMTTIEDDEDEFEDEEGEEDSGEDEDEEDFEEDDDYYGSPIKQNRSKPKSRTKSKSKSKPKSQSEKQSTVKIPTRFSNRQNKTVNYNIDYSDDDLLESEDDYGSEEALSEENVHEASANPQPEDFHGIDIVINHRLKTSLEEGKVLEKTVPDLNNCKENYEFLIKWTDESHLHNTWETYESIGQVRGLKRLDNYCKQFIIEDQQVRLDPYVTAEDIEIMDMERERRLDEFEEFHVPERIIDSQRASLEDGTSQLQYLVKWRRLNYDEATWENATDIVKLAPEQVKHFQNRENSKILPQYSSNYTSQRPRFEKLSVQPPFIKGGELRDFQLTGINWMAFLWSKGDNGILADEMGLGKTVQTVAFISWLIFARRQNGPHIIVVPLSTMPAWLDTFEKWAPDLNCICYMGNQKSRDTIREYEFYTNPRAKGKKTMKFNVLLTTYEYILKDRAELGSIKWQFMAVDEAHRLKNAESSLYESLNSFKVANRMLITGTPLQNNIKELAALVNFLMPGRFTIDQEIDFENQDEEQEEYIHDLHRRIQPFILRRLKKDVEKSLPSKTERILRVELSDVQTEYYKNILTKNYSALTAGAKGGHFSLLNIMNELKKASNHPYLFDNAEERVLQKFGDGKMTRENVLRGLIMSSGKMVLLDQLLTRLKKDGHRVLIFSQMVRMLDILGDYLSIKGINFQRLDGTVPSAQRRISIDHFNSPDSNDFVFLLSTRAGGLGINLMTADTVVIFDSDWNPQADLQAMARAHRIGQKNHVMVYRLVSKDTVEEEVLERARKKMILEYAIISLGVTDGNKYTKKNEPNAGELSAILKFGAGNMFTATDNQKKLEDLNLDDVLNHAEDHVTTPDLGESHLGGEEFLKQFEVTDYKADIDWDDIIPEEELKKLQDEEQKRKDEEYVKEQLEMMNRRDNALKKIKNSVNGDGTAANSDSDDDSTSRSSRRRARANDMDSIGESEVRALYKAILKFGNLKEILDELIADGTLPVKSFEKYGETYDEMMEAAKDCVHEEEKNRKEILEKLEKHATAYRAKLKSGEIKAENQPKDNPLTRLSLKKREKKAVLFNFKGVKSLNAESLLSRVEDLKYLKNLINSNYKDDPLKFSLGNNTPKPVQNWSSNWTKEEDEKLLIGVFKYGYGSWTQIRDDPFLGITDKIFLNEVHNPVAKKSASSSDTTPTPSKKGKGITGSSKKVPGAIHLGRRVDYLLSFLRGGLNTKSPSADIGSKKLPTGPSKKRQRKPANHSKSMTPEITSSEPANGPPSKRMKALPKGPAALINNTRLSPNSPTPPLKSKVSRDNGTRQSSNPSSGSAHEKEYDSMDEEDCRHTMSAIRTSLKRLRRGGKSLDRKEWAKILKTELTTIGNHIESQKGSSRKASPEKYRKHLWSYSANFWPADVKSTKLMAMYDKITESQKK
# Chain of Protein translocase subunit SecA (Escherichia coli (strain K12)) (P10408 whole entry): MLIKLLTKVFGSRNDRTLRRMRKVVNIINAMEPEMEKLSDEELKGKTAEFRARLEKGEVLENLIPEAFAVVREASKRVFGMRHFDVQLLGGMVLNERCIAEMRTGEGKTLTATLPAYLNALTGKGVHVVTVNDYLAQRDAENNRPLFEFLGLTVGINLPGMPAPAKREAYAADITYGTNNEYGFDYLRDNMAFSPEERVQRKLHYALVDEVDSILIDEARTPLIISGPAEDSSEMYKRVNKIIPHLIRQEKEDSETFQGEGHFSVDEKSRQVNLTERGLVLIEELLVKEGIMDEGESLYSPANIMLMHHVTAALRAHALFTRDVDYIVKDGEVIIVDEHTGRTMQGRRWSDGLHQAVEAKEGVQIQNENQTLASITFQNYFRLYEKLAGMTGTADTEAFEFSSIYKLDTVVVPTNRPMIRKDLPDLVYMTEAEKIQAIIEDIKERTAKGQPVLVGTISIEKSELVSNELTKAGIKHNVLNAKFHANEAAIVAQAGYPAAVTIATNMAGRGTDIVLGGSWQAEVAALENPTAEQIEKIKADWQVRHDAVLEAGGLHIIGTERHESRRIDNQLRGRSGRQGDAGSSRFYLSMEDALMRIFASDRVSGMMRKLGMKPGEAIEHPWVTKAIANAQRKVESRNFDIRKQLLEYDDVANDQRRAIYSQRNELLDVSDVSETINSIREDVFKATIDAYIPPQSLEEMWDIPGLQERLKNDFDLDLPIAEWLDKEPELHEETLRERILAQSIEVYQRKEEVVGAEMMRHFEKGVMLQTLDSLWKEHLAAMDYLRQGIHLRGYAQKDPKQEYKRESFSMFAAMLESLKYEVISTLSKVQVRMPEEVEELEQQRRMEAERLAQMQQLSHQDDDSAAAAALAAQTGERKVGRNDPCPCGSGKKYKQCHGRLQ
# Chain of Sialic acid-binding Ig-like lectin 9 (Homo sapiens) (Q9Y336 whole entry): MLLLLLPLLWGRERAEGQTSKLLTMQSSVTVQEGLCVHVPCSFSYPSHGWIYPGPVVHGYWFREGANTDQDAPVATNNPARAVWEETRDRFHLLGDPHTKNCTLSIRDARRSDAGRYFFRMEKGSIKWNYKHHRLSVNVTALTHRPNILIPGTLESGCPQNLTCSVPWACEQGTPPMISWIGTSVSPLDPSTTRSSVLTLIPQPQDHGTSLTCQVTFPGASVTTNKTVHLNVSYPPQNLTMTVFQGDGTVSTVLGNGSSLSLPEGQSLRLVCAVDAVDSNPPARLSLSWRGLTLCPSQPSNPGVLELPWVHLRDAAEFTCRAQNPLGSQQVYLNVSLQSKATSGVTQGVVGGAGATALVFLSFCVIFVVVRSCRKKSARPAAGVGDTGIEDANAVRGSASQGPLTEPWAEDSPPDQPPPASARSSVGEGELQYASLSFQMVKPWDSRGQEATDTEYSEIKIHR
SMILES,Percent Effect [1] [%],Percent Effect [2] [%],Percent Effect [3] [%],Percent Effect [4] [%],Percent Effect (Trypanosoma cruzi) [%],Percent Effect [5] [%],Percent Effect [6] [%],Percent Effect (Homo sapiens) [%],Percent Effect [7] [%],Percent Effect [8] [%],Percent Effect [9] [%]
CCN(Cc1ccc(OC)c(F)c1)C(=O)c1ccc(C)[nH]c1=O,-3.17,10.5,2.62,9.42,-0.188,2.3,4.68,8.35,8.33,19.5,-8.67
CCN(Cc1ccco1)C(=O)NCc1nnc2n1CCC2,-1.4,10.8,-2.71,1.38,-1.35,3.81,20.5,0.671,6.88,14.6,-1.97
Cc1nn(C)c(C)c1C(=O)N1CCOCC1CC(=O)c1ccco1 (stereo not given),-2.08,0,5.49,5.37,4.19,-8.28,-0.0959,-9.68,0,7.79,-0.43
CC(C)N1Cc2c(C(=O)N3CCOCC3)nn(C)c2C1,-3.37,-2.7,4.04,1.67,-1.66,0.955,17.3,-39.2,-1.08,5.13,4.29
CN(C(=O)C1CCCCC1)[C@@H]1CCC[C@@H](N2CCOCC2)[C@@H]1O,-3.72,4.05,0.0373,6.37,1.78,-2.09,6.86,8.21,1.07,3.9,74.8
Cc1nc(CO[C@@H]2CN(Cc3cnn(C)c3)[C@@H]3COC[C@@H]32)cs1,-0.847,13.7,1.23,4.76,-2.58,1.6,7.96,2.98,3.12,11.1,3.26
CCN1CCN(C2CCN(Cc3nnc(C(C)(C)C)o3)CC2)C1=O,-4.08,13,7.53,-0.00786,0.686,1.05,10.3,4.76,7.62,14.1,-21.7
CCCC(C)(C)NC(=O)c1ccc(CC2CC(=O)NC2=O)cc1 (stereo not given),-8.33,8.22,6.89,23.9,3.53,2.27,15.1,13.9,3.23,10,-5.88
CN1C(=O)C(c2cccnc2)CC12CCN(C(=O)c1cccn1C)CC2 (stereo not given),-1.55,0,-0.439,0.0913,0,4.48,6.67,-2.67,-3.12,-2.5,-4.59
Cc1cccc(-c2noc(CN3CCC(N4CCNC4=O)CC3)n2)c1,-6.31,13,4.11,4.47,0.374,-1.78,-2.2,21.5,7.77,12.2,-3.52

# Reference: ChEMBL document CHEMBL3988442, “University of Dundee, Small-Polar-MMV Screening Library” (2021)
